Test results published in the supplement of paper PMC10670038.
Counter-ions that a name gives are not always drawn. ± gives the standard deviation of the averaged measurements. The full ranking holds about 2,000 compounds; the median of “relative cell viability vs DMSO, compound + 0.2 uM CuET” is about 1, and the lowest 2% start at about 0.25. This is one part of a sample in which the lowest values are shown more often than they occur.

system: TE10; assay: relative cell viability vs DMSO, compound + 0.2 uM CuET (fraction); TE10 is an esophageal squamous carcinoma line; higher = less cytotoxic; conditions: 2 µM; co-treatment: CuET (bis(diethyldithiocarbamate)copper) 0.2 uM; 48 h
Experimental: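 TE10 ESCC cells (1,000/well, 384-well plates) were treated with Selleck bioactive library compounds at 2 uM combined with 0.2 uM CuET (copper diethyldithiocarbamate) for 48 h. Viability was read by CellTiter-Glo and expressed relative to DMSO wells. Two technical replicates (A, B).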

SMILES | relative cell viability
C=CC(=O)Nc1cccc(Nc2nc(Nc3ccc(OCCOC)cc3)ncc2F)c1 | 0.892 ± 0.11
O=S(=O)(c1ccccc1)N(CC(F)(F)F)c1ccc(C(O)(C(F)(F)F)C(F)(F)F)cc1 | 1 ± 0.084
CC(C)(O)C1CCC(C)(C2C(O)CC3(C)C4CC(OC5OC(CO)C(O)C(O)C5O)C5C(C)(C)C(OC6OCC(O)C(O)C6O)CCC56CC46CCC23C)O1 (stereo not given) [Astragaloside A] | 1.15 ± 0.069
O=C(O)CCCc1c[nH]c2ccccc12 [3-Indolebutyric acid (IBA)] | 1.12 ± 0.072
O=C(/C=C/c1ccc(CN(CCO)CCc2c[nH]c3ccccc23)cc1)NO [LAQ824 (Dacinostat)] | 0.145 ± 0.0072
OCc1c[nH]c2ccccc12 [Indole-3-carbinol] | 1.1 ± 0.11
CC1(C)CCCC2(C)C1CCC1(C)OC(=O)CC12 (stereo not given) [Sclareolide] | 1.05 ± 0.085
O=S(=O)(NCCNCC=Cc1ccc(Br)cc1)c1cccc2cnccc12 | 1.12 ± 0.058
CCN(CC)C(=S)SSC(=S)N(CC)CC [Disulfiram] | 0.0338 ± 0.0054
Cn1cc(-c2[nH]c3cc(NC(=O)[C@H](N)C4CCCCC4)cc4c3c2C=NNC4=O)cn1 | 0.702 ± 0.016
NC(=O)C1CCCc2c1[nH]c1ccc(Cl)cc21 (stereo not given) [EX 527 (Selisistat)] | 1.15 ± 0.033
CC(C)c1cc2c(N3CCN(C4=NCC(C)(C)S4)CC3)ncnc2s1 [MI-3 (Menin-MLL Inhibitor)] | 0.972 ± 0.023
CC1=CC(=O)c2ccccc2C1=O [Menadione] | 0.671 ± 0.13
CC1(C)CCC2=C(O1)c1ccccc1C(=O)C2=O [Beta-Lapachone] | 0.246 ± 0.051
C=CC(=O)Nc1cc(Nc2nccc(-c3c[nH]c4ccccc34)n2)c(OC)cc1N(C)CCN(C)C | 0.476 ± 0.0093
Cc1ccc(-n2[nH]c(C)c(N=Nc3cccc(-c4cccc(C(=O)O)c4)c3O)c2=O)cc1C [Eltrombopag Olamine] | 1.145 ± 0.0091
Cc1ccc(-n2[nH]c(C)c(N=Nc3cccc(-c4cccc(C(=O)O)c4)c3O)c2=O)cc1C [Eltrombopag] | 1.04 ± 0.1
OC(CC1c2ccccc2-c2cncn21)C1CCCCC1 (stereo not given) | 1.13 ± 0.055
C#Cc1cccc(Nc2ncnc3cc(OCCOC)c(OCCOC)cc23)c1 [Erlotinib HCl (OSI-744)] | 1.18 ± 0.1
C#Cc1cccc(Nc2ncnc3cc(OC)c(OCCCCCCC(=O)NO)cc23)c1 | 0.182 ± 0.024
C#Cc1cccc(Nc2ncnc3cc(OCCOC)c(OCCO)cc23)c1 | 1.02 ± 0.013
C#Cc1cccc(Nc2ncnc3cc(OCCOC)c(OCCOC)cc23)c1 [Erlotinib] | 0.996 ± 0.091
CN(C)C(=O)c1ccc(S(=O)(=O)c2ccc(NC(=O)C(C)(O)C(F)(F)F)c(Cl)c2)cc1 (stereo not given) | 1.2 ± 0.14
CCc1cnn2c(NCc3ccc[n+]([O-])c3)cc(N3CCCC[C@H]3CCO)nc12 | 0.842 ± 0.12
COCC[n+]1c2c(n(Cc3cnccn3)c1C)C(=O)c1ccccc1C2=O [YM155 (Sepantronium Bromide)] | 0.111 ± 0.0058
CCCCCCCCCCCCCCCc1cccc(O)c1C(=O)O [Anacardic Acid] | 1.26 ± 0.019
CC1(C)Cc2c(-c3ccccc3)c(-c3ccc(Cl)cc3)c(CC(=O)O)n2C1 [Licofelone] | 1.17 ± 0.023
N#Cc1ccc2[nH]c(O)c(-c3ccc(CN4CCOCC4)cn3)c2c1 | 1.4 ± 0.13

SMILES | relative cell viability
Cc1nc2ccc(-n3ncc(C(=O)c4cc5ccccc5[nH]4)c3N)cc2[nH]1 | 0.987 ± 0.053
CN(C)C(=S)NN=C(c1ccccn1)c1ccccn1 | 0.943 ± 0.047
O=C(Nc1cccc(Cl)c1)c1ccccn1 | 1.24 ± 0.1
Clc1ccc(NN=C(c2ccccc2)c2ccccn2)nc1 | 0.03199 ± 0.00018
CC(=O)N[C@@H](CC(C)C)C(=O)N[C@@H](CC(C)C)C(=O)N[C@H](C=O)CCCNC(=N)N [Leupeptin Hemisulfate] | 1.16 ± 0.025
N#CC(=Cc1ccc(-c2cc(Cl)ccc2Cl)o1)C(=O)Nc1cccc2ncccc12 | 1.06 ± 0.03
COc1cc(C=CC(=O)N2CCC=CC2=O)cc(OC)c1OC [Piperlongumine] | 0.392 ± 0.035
CC(NC(=O)Cc1cc(F)cc(F)c1)C(=O)NC1C(=O)N(C)c2ccccc2-c2ccccc21 (stereo not given) | 0.97 ± 0.13
CC1=NN(c2ccc(C(=O)O)cc2)C(=O)C1=Cc1ccc(-c2cc(C)c(C)cc2[N+](=O)[O-])o1 | 0.872 ± 0.091
Cc1nc(-c2cn3c(n2)-c2ccc(-c4cnn(C(C)(C)C(N)=O)c4)cc2OCC3)n(C(C)C)n1 | 0.675 ± 0.072
OCc1ccc(-c2ccc(-c3ccc(CO)s3)o2)s1 | 0.225 ± 0.01
CC(=O)OCC(=O)[C@@]12N=C(C)O[C@@H]1C[C@H]1[C@@H]3CCC4=CC(=O)C=C[C@]4(C)[C@H]3[C@@H](O)C[C@@]12C [Deflazacort] | 1.03 ± 0.012
CCOc1nc2cccc(C(=O)O)c2n1Cc1ccc(-c2ccccc2-c2nnn[nH]2)cc1 [Candesartan] | 1.06 ± 0.031
CN(C)Cc1cccc(N=C(c2ccccc2)c2c(O)[nH]c3cc(C(N)=O)ccc23)c1 | 0.952 ± 0.014
Cc1[nH]c2ccccc2c1CCNCc1ccc(/C=C/C(=O)NO)cc1 [Panobinostat (LBH589)] | 0.151 ± 0.0045
Cc1[nH]c2ccccc2c1C1=C(NCCc2ccc(F)cc2)C(=O)N(C)C1=O | 1.17 ± 0.023
Cc1[nH]c2ccccc2c1CCNC(=O)c1cccs1 | 1.01 ± 0.15
COc1c(O)cc2c(c1O)[C@@H]1O[C@H](CO)[C@@H](O)[C@H](O)[C@H]1OC2=O [Bergenin] | 1.18 ± 0.021
CN1CCC(NC(=O)c2cc(-c3c(O)cc(O)cc3Oc3ccc([N+](=O)[O-])cc3)on2)CC1 | 0.6427 ± 0.0019
NC1CC1c1ccc(-c2cccc(O)c2)cc1 (stereo not given) | 1.13 ± 0.036
O=C(/C=C/c1cccc(S(=O)(=O)Nc2ccccc2)c1)NO [Belinostat (PXD101)] | 0.195 ± 0.017
O=C(C=Cc1ccccc1)NC(NC(=S)Nc1ccc(Cl)cc1)C(Cl)(Cl)Cl (stereo not given) | 0.908 ± 0.014
Cn1cc(/C=C/C(=O)c2cccc(F)c2)cc1/C=C/C(=O)NO | 0.872 ± 0.12
COC1C(O)CC(=O)OC(C)CC=CC=CC(OC2CCC(N(C)C)C(C)O2)C(C)CC(CC=O)C1OC1OC(C)C(OC2CC(C)(O)C(O)C(C)O2)C(N(C)C)C1O (stereo not given) [Spiramycin] | 1.11 ± 0.0071
COC(=O)CC(NC(=O)C(C)NC(=O)C(NC(=O)OCc1ccccc1)C(C)C)C(=O)CF (stereo not given) | 1.3 ± 0.057
CCCCc1nc2cc(/C=C/C(=O)NO)ccc2n1CCN(CC)CC [Pracinostat (SB939)] | 0.2435 ± 0.00015
CN(C)Cc1ccc(S(=O)(=O)n2ccc(/C=C/C(=O)NO)c2)cc1 [Resminostat] | 0.848 ± 0.19
